Most compounds without a hit are left out; they make up all but 27% or so of the library.
CYP2C9 inh: human CYP2C9 inhibition. CYP2C9 Supersomes, luciferin-H conversion, luminescence. inhibition, % at 5 µM. 96,000 compounds, 20% hits. AID 777;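 active means blocking of liver enzyme CYP2C9 beyond about 50% at 5 µM, limit read from the data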
Target sequence (P11712 whole entry, looked up): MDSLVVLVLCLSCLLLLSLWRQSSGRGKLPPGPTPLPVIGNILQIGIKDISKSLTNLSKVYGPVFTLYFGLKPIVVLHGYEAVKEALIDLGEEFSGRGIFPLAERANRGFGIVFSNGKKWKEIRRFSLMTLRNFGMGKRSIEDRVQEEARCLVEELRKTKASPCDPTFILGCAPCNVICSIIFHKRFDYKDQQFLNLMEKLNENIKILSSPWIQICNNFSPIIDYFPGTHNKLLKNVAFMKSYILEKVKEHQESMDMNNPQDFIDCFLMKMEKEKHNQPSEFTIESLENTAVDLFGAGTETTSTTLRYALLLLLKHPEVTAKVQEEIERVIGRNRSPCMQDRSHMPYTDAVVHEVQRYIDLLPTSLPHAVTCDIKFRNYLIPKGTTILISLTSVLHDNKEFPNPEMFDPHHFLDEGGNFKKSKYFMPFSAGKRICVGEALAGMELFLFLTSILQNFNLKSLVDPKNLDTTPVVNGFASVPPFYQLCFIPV
CYP2C9 act: activators of human CYP2C9. P11712. recombinant CYP2C9, luciferin-H conversion, luminescence; hits give high values; factor 1 = untreated enzyme, 0 = blocked. activation factor at 5 µM. 96,000 compounds, 1.4% hits. AID 1024;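 active means activation factor of 2 or more for CYP2C9 at a 5 µM dose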;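 further: 0 = sulfaphenazole-blocked wells and 1 = vehicle-only wells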
CYP2C19 act: increases human CYP2C19 enzyme activity; P33261; recombinant CYP2C19, luciferin-H EGE luminescence; hits give high values; 0 = fully inhibited enzyme, 1 = untreated enzyme; activation factor at 5 µM; 96,000 tested, under 10 active;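 active means activation factor of at least 2 at 5 µM in the primary screen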;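 further: 0 = wells with 2.5 mM tranylcypromine and 1 = vehicle-only wells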
Cav32 inh: blocks human Cav3.2 T-type calcium channel. 100,000 compounds, 4% hits. O95180. AID 449739. Cav3.2-expressing cells, Fluo-4 calcium fluorescence FDSS; hits give low values. B-score at 10 µM;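 active means single-dose well whose peak fluorescence ratio is a statistical outlier from its plate by either plate-standardised score or position-corrected B-score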
CYP2C19 inh: human CYP2C19 inhibition. P33261. CYP2C19 Supersomes, luciferin-H EGE luminescence, 30 min. inhibition, % at 5 µM. 96,000 compounds, 21% hits;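 active means CYP2C19 inhibition above a set limit at 5 µM in the primary screen, cut at about 50% in these data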;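 further: plate controls were negative control wells for no effect and 2.5 mM tranylcypromine positive control for full effect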
An asterisk follows results filed as active.

For CCOC(=O)c1ccc(NC(=O)C(CC)(CC)C(=O)OCC)cc1 the results were CYP2C9 inh 64.7*, CYP2C9 act 0.4, CYP2C19 act 0.2, Cav32 inh -0.952 and CYP2C19 inh 76.9*.
For CC(C)(C)c1cc(C(C)(C)C)cc(S(=O)(=O)CCc2ccccn2)c1 the results were CYP2C9 inh 21.7, CYP2C9 act 0.8, CYP2C19 act 0.8, Cav32 inh -6.85* and CYP2C19 inh 17.3.
Screening Cc1cc(C)n(CC(=O)NCc2cc(-c3nn(C)c(=O)c4ccccc34)ccc2C)n1 returned CYP2C9 inh 54.7*, CYP2C9 act 0.5, CYP2C19 act 0.7, Cav32 inh 3.38 and CYP2C19 inh 34.6.
For Cc1ccccc1-c1nc(CN2CCC(C(=O)N3CCN(c4ccccn4)CC3)CC2)c(C)o1 the results were CYP2C9 inh 55.4*, CYP2C9 act 0.4, CYP2C19 act 0.9, Cav32 inh 0.416 and CYP2C19 inh 13.4.
For O=C(NCCN1CCOCC1)Nc1ccc(Cl)cc1Cl the results were CYP2C9 inh -6.0, CYP2C9 act 1.1, CYP2C19 act 0.9, Cav32 inh 0.771 and CYP2C19 inh 5.5.
Screening CCn1nc(C(=O)N2CCN(Cc3ccc4c(c3)OCO4)CC2)c2ccccc2c1=O returned CYP2C9 inh 61.1*, CYP2C9 act 0.4, CYP2C19 act 0.6, Cav32 inh 2.39 and CYP2C19 inh 36.3.
`COC(=O)Cn1c(C(F)(F)F)nc2ccccc21` gave Cav32 inh 0.358.
`O=C(CCN1CCc2ccccc21)c1ccc2c(c1)OCCO2` gave CYP2C9 inh 7.9, CYP2C9 act 0.9, CYP2C19 act 0.2, Cav32 inh -1.98 and CYP2C19 inh 84.0*.
For COc1ccccc1-n1c(SCC(=O)NC(C)(C)C)nnc1-c1ccco1 the results were Cav32 inh 0.136.
`O=C(NNC(=S)NC(=O)c1ccccc1[N+](=O)[O-])c1ccccc1` gave Cav32 inh -3.7.
`CCSc1ccccc1C(=O)Nc1cccc(OC)c1` gave CYP2C9 inh 6.7, CYP2C9 act 0.9, CYP2C19 act 0.6, Cav32 inh -0.276 and CYP2C19 inh 41.2.
`Cc1ccc(-c2nnc(N3CCN(C(=O)c4ccco4)CC3)c3ccccc23)cc1` gave CYP2C9 inh 75.9*, CYP2C9 act 0.2, CYP2C19 act 0.3, Cav32 inh 0.0084 and CYP2C19 inh 68.3*.
O=C1c2cnc3nc(SCc4ccc(Cl)cc4)nn3c2CC2c3ccccc3CCN12 (stereo not given) was read as CYP2C9 inh 50.6*, CYP2C9 act 0.5, CYP2C19 act 1, Cav32 inh -6.27* and CYP2C19 inh -3.8.
Screening COc1ccc2nc(N3C(=O)CC(Cc4cc(C)cc(C)c4)C3=O)sc2c1 (stereo not given) returned CYP2C9 inh 30.0, CYP2C9 act 0.7, CYP2C19 act 0.7 and CYP2C19 inh 33.4.
`CC(Oc1ccc(Cl)cc1Cl)c1nc(-c2ccc(NC(=O)c3ccncc3)cc2)no1` (stereo not given) gave Cav32 inh 0.494.
Screening O=C(Nc1ccccc1)c1ccc(S(=O)(=O)N(CCO)CCO)cc1 returned CYP2C9 inh -0.1, CYP2C9 act 1, CYP2C19 act 1.1, Cav32 inh 0.469 and CYP2C19 inh -8.4.
O=C(NCc1ccccn1)C1CCN(Cc2cnn(-c3ccccc3)c2-n2cccc2)CC1 was read as CYP2C9 inh -19.0, CYP2C9 act 1.2, CYP2C19 act 0.8, Cav32 inh 1.18 and CYP2C19 inh 15.0.
Screening COc1ccccc1-c1c(C(F)(F)F)oc2cc(OC(=O)c3cccc([N+](=O)[O-])c3C)ccc2c1=O returned CYP2C9 inh 73.3*, CYP2C9 act 0.3, CYP2C19 act 0.2, Cav32 inh -1.65 and CYP2C19 inh 75.6*.
`CCCN(CCC)C1CC(=O)N(Cc2ccccc2)C1=O` (stereo not given) gave CYP2C9 inh 11.5, CYP2C9 act 0.9, CYP2C19 act 0.2, Cav32 inh -0.166 and CYP2C19 inh 85.0*.
Screening CCN(CCCNC(=O)C1CCCN(S(=O)(=O)CC)C1)c1cccc(C)c1 (stereo not given) returned CYP2C9 inh -23.4, CYP2C9 act 1.2, CYP2C19 act 1, Cav32 inh 1.79 and CYP2C19 inh 2.2.

High-throughput results (PubChem)
